According to PubChem BioAssay AID493098 (Sanford-Burnham Center for Chemical Genomics, 2011):
About 1,700 (0.5%) of roughly 340,000 compounds were called active.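 How the source made its calls: active means compounds whose inhibition of the agonist-driven luminescence signal at 20 µM reaches about 50% (limit read from the data); inactive means the rest.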 Many of the other results were omitted from the sample, so actives are more common in it than they were.

Target: C-C chemokine receptor type 6 (Homo sapiens) (UniProt P51684)
Experiment: blockers of CCL20-driven beta-arrestin recruitment to CCR6 – cell-based, CHO-K1, luminescence, uHTS, primary screen (AID 493098);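 further: cells stimulated with CCL20 at 14 nM final; plate controls were DMSO with CCL20 for no effect and DMSO without agonist for full effect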
Details: CHO-K1 CCR6 PathHunter beta-arrestin, CCL20-stimulated, at 20 µM, active compounds read high

Chain of C-C chemokine receptor type 6 (Homo sapiens) (P51684 whole entry, looked up): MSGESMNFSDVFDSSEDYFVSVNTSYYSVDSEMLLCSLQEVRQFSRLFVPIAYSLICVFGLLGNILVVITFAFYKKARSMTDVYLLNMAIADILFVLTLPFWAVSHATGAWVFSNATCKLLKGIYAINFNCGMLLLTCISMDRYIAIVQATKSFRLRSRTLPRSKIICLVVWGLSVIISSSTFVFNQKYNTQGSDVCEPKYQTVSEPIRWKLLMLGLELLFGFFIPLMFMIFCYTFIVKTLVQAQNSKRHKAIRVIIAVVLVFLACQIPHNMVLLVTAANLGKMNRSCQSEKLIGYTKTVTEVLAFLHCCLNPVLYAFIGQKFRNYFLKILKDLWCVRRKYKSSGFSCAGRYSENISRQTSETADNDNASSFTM

Compound	inhibition
C=CCn1c(C(C)NC(=O)CC)nc2ccccc21 (configuration not stated)	2.5% (inactive)
Cc1cc(C)c(C2C3=C(Nc4c2c(C)nn4-c2ccccn2)c2ccccc2C3=O)c(C)c1 (configuration not stated)	53.2% (active)
Cc1ccc(NC(=S)Nc2ccc(F)cc2)cc1	-4.89% (inactive)
Nc1ccc(SCCN2C(=O)c3ccccc3C2=O)cc1	-6.02% (inactive)
CCN1CCC(O)(/C=C/c2ccc(C)cc2)C(C(=O)/C=C/c2ccc(C)cc2)C1 (configuration not stated)	63.6% (active)
Cc1oc2c(c1C(=O)N1CCOCC1)C(=O)c1ccccc1C2=O	-12.2% (inactive)
CC(=O)c1ccc(N=C2SCCCN2C(=O)C2CCCCC2)cc1	12.7% (inactive)
COC(=O)c1sc(-c2ccc(C(C)(C)C)cc2)cc1NC(=O)/C=C/C(=O)O	-1.25% (inactive)
CCN(CC)CCCSc1nc2ccccc2s1	-12.8% (inactive)
COC(=O)c1ccc(NCc2cc(O)ccc2O)cc1	20.3% (inactive)
O=[N+]([O-])c1ccc(N2CCOCC2)cc1	7.93% (inactive)
COc1ccc2c(c1)[C@H]1[C@H](CO2)[C@H](c2ccccc2)[C@]2(C)C(=O)Nc3cc(F)c(F)cc3C(=O)N12	-0.31% (inactive)
O=C1c2ccccc2-c2ncnc3c(N4CCOCC4)cc(N4CCOCC4)c1c23	55.9% (active)
O=C(c1ccc(Cl)cc1)N1N=C(c2ccccn2)CC1(O)C(F)(F)F (configuration not stated)	57.1% (active)
O=C(O)c1ccc(NN=CC2=C(N3CCOCC3)/C(=C/c3ccccc3)CC2)cc1	-7.52% (inactive)
O=C(CN1CCN(C(=S)NC2CCCC2)CC1)Nc1ccc(Oc2ccccc2)cc1	10.7% (inactive)

Compound	inhibition
CC(=O)c1cccc(NC(=O)N2CCCC2C(=O)NCCC(C)C)c1 (configuration not stated)	8% (inactive)
O=C(/C=C/Sc1ncn[nH]1)c1ccc(Cl)cc1	31.6% (inactive)
COc1ccc(NC(=O)CC(NC(C)c2ccccc2)C(=O)O)cc1 (configuration not stated)	0.17% (inactive)
O=C(N/N=C/c1cc([N+](=O)[O-])ccc1O)/C(=C\c1cccs1)NC(=O)c1ccccc1	34.4% (inactive)
O=C(Cc1ccccc1)N1N=C(c2ccncc2)CC1(O)C(F)(F)F (configuration not stated)	6.09% (inactive)
CCOC(=O)C1CCCN(C(=O)/C=C/c2ccc(OC)cc2)C1 (configuration not stated)	6.92% (inactive)
CN(CC(=O)O)C(=O)c1ccccc1	-10.2% (inactive)
c1ccc2c(c1)OC1OC2Oc2ccccc21	19.4% (inactive)
COc1ccc(C(=O)NC(=S)NNC(=O)c2c(-c3ccccc3)noc2C)cc1	32.9% (inactive)
Cc1ccc(OS(=O)Nc2cccc3nccnc23)cc1 (configuration not stated)	55.4% (active)
Cc1nn(C(C)CC(=O)O)c(C)c1C (configuration not stated)	-5.98% (inactive)
O=C(CSc1cccc2cccnc12)N/N=C/c1cccnc1	61.7% (active)
Cc1nc(SCC(=O)NC2CCCCC2C)c(C#N)c(C)c1C (configuration not stated)	13% (inactive)
CN(C)/C=C(/C(=O)c1ccc(Cl)c(Cl)c1)c1nnnn1-c1ccccc1	3.92% (inactive)
O=C1C(Cl)=C(Oc2ccccc2)C(=O)c2ccccc21	117% (active)
COC(=O)[C@]1(C)CCC[C@@]2(C)C3CC[C@]4(OC(C)=O)C[C@@]3(CCC21)CC4=NO (some centres not stated)	-0.25% (inactive)
